# Data as given in PubChem BioAssay AID624416 (The Scripps Research Institute Molecular Screening Center, 2012).
# Screen size: about 360,000 compounds; about 1,500 (0.42%) were called active. The full list was thinned out, with actives kept by preference. Unmarked numbers belong to inactive results. No stated cut-off is given here; in the data, active means inhibition above about 8.5%; inactive means the rest.
# Tested on: HIV-1 gp120 / PG9 antibody interaction
# Assay: small molecules engaging PG9 antibody – biochemical, TR-FRET, primary screen (AID 624416)
# Conditions: TR-FRET gp120-PG9 antibody binding; at 6.7 µM; active compounds read high
row,SMILES,inhibition
1,O=C1C(=O)N(CCN2CCOCC2)C(c2cccc(Cl)c2)/C1=C(/O)c1ccc2c(c1)OCO2 (stereo not drawn),30.6% (active)
2,O=C(C(=O)N1CCC(CNS(=O)(=O)Cc2ccccc2)CC1)c1cc2ccccc2o1,0.63%
3,Cc1cccc(NC(=O)Cc2ccc(Br)cc2)n1,1.95%
4,C[C@@H]1CN([C@H](C)CO)C(=O)CCCn2cc(nn2)CO[C@H]1CN(C)C(=O)Nc1ccc(N2CCCCC2)cc1,-2.61%
5,COc1ccc(CCNC(=O)COC(=O)c2cnc(Cl)c(Cl)c2)cc1,-0.95%
6,CCN1C(=O)N[C@@H]2C[C@H](C(=O)N3CCCC3)[C@H](C)[C@H](c3ccccc3)C[C@@H]21,-1.63%
7,COc1cccc(CNC(=O)[C@H]2CCCN2C(=O)[C@H]2CCCN2C(=O)c2cc(F)cc(F)c2)c1,-0.29%
8,O=C(COc1ccc2c3c(c(=O)oc2c1)CCCC3)NCC(O)c1ccccc1 (stereo not drawn),0.6%
9,C=CCn1c(CCNC(=O)c2cccs2)n[nH]c1=S,-0.83%
10,COc1cc(OC)cc(C(=O)NCCSCc2ccc(Cl)cc2)c1,-1.65%
11,C=CC[C@]12C[C@@]3(O[C@H](c4ccc(C(F)(F)F)cc4)N=C3C[C@H](c3ccc(OC)cc3)[C@H]1C)N(C1CCN(Cc3ccccc3)CC1)C2=O,-1.53%
12,O=C(COC(=O)c1ccc2c(c1)OCCO2)NCc1ccccc1Cl,9.13% (active)
13,CCCCCCCCN1C(=O)[C@@H](CC(=O)NCc2ccccc2)C[C@@]2(C(=O)OC)C1=C[C@H](C(C)(C)C)O[C@@H]2C,-0.73%
14,C=CCOc1cccc(C2C(C(=O)c3ccc(C)o3)=C(O)C(=O)N2CCN2CCOCC2)c1 (stereo not drawn),2.96%
15,COc1cccc(CNC(=O)[C@H]2CCCN2C(=O)[C@H]2CCCN2C(=O)c2ccc(F)cc2)c1,-1.74%
16,Cc1cc(C)cc(NC(=O)C2CCCN(S(=O)(=O)c3ccc4[nH]c(=O)ccc4c3)C2)c1 (stereo not drawn),11.4% (active)
17,COc1ccc(CCNC(=O)C2CCN(c3nn4c(=O)cc(C)nc4s3)CC2)cc1OC,2.38%
18,O=C(O)c1ccccc1-c1ccccc1C(=O)Nc1nccs1,1.5%
19,O=C(COC(=O)c1cccc(Cl)c1)Nc1ccc2[nH]c(=O)[nH]c2c1,0.75%
20,O=C(NCc1ccccc1)[C@H]1CCCN1C(=O)[C@H]1CCCN1C(=O)c1cc(F)cc(F)c1,-2.57%
21,Cc1cc(C(F)(F)F)nc(SCC(=O)Nc2nccs2)n1,0.14%

row,SMILES,inhibition
1,Nc1[nH]c(C(=O)c2ccccc2)c(-c2ccc(Cl)cc2Cl)c1C(=O)c1ccccc1,0.83%
2,N#Cc1ccc(OCCCN2CCC(C(O)(c3ccccc3)c3ccccc3)CC2)c(F)c1,1.27%
3,C=CC1=CCN(S(=O)(=O)C(C)(C)C)[C@@H]1CCO,0.76%
4,CC(=O)c1cc2c(cc1NC(=O)Cn1nc(-c3ccc(F)cc3)ccc1=O)OCO2,-0.49%
5,Cc1cc(Nc2cccc(C)c2C)n2ncnc2n1,0.14%
6,CC(C)C(=O)Nc1cccc(NC(=O)c2ccc([N+](=O)[O-])cc2Cl)c1,-0.82%
7,CC(=O)c1sc2nc(SCC(=O)N3CCCCC3)[nH]c(=O)c2c1C,21.1% (active)
8,C=CCn1c(SCC(=O)Nc2ccc(NC(C)=O)cc2)nc2sc(C)c(C)c2c1=O,1.19%
9,N#Cc1c(N)nc2c3c(sc(=N)c2c1N)NC(=O)CC3c1ccccc1Cl (stereo not drawn),36.3% (active)
10,CCCn1c(N)c(C(=O)CSc2nc3ccccc3c(=O)n2-c2ccc(OC)cc2)c(=O)[nH]c1=O,-1.09%
11,CCCCOCC1CN(CCCC)S(=O)(=O)c2c(Oc3ccc(F)cc3)cccc2O1 (stereo not drawn),-0.05%
12,CCOC(=O)Cn1c2c(n(-c3ccc(F)cc3)c1=O)C=C(c1ccccc1)[C@@H](C)C(C(=O)N(C)C1CCCCC1)=C2,1.82%
13,C#CC(C)(C)NC(=O)c1cnc(-c2ccccc2)nc1-c1ccccc1,-1.56%
14,CCOC(=O)CNC(=O)N(C)[C@H]1C[C@H]2c3[nH]c4c(-c5ccc6c(c5)OCO6)cccc4c3CCN2C(=O)[C@H]1[C@H](C)O,-0.88%
15,O=C(NCCc1ccccn1)c1cc(C(=O)C2CCCCC2)c[nH]1,10.2% (active)
16,Cc1nc(NC(=O)C(C)(C)C)sc1[N+](=O)[O-],-0.45%
17,COc1ccc(-n2nnnc2-c2nc3ccccc3s2)cc1,14.4% (active)
18,CCN(CC)S(=O)(=O)c1ccc2[nH]cc(C(=O)NCCc3ccccc3)c(=O)c2c1,-0.32%
19,CCOc1ccc(C(=O)COC(=O)c2ccc(-n3cnnn3)cc2)cc1,11.4% (active)
20,COC(=O)C(C(=O)OC)c1ccccc1NS(=O)(=O)c1cccc2ccccc12,0.18%
21,Cc1cc2c(cc1C)N1C(=O)c3cc4ccccc4cc3NC(=O)C1C(=O)N2 (stereo not drawn),9.79% (active)

row,SMILES,inhibition
1,COc1ccc(CNC(=O)c2cc(C(=O)C3CC3)c[nH]2)cc1,-0.91%
2,CCCNC(=O)CSc1nc(Cc2ccccc2)nc2ccccc12,0.37%
3,COC(=O)[C@]12C[C@H](CC(=O)NCc3cccc(C(F)(F)F)c3)C(=O)N(Cc3ccc4c(c3)OCO4)C1=C[C@H](COCc1ccccc1)O[C@@H]2C,-1.16%
4,Cc1cc2c(nc1C)CCCN2C,-1.95%
5,COc1ccc(NC(=O)CSc2nnc(Cc3ccccc3)c(=O)n2N)cc1,-0.48%
6,O=C1C(=O)N(CCCN2CCOCC2)C(c2ccc([N+](=O)[O-])cc2)/C1=C(\O)c1ccc2c(c1)OCCO2 (stereo not drawn),-1.43%
7,CCn1nnc2cc(C(=O)Nc3ccc(C(=O)OC(C)C)cc3)ccc21,20.3% (active)
8,COC(=O)C1=C(C)N(Cc2cccc(C(F)(F)F)c2)C(=NCc2ccccc2)NC1c1ccc(Cl)cc1 (stereo not drawn),-1.36%
9,CCn1c(CNC(=O)c2ccco2)nnc1SCC(=O)Nc1cccc(F)c1,-1.17%
10,C#CCN([C@@H](C)C(=O)OCC)S(=O)(=O)c1ccc(Br)cc1F,-1.25%
11,O=C(NCc1ccccc1)[C@H]1CCCN1C(=O)[C@H]1CCCN1C(=O)N1CCOCC1,-0.88%
12,CCCCNc1cccc2c1S(=O)(=O)N[C@@H](C)CO2,-0.83%
13,CC(C)c1ccc(S(=O)(=O)N2CCN(C(=O)CN3C(=O)NC(C)(c4ccccc4)C3=O)CC2)cc1 (stereo not drawn),-0.6%
14,C[C@H](CO)N1C[C@H](C)[C@@H](CN(C)C(=O)Nc2ccccc2F)OCc2cn(nn2)CCCC1=O,0.59%
15,COC(=O)N1Cc2ccnnc2CC1c1ccccc1Br (stereo not drawn),-0.32%
16,O=C(NCc1ccccc1)[C@@H]1CCCN1C(=O)[C@@H](NS(=O)(=O)c1ccc(F)cc1F)C1CCCCC1,-0.43%
17,COC(=O)[C@]12C[C@H](CC(=O)N3CCN(C(=O)C4CC4)CC3)C(=O)N(Cc3ccc4c(c3)OCO4)C1=C[C@H](C(C)(C)C)O[C@@H]2C,-1.36%
18,COCCNc1nc(Nc2ccccc2Cl)c2sc(-c3ccccc3)cc2n1,1.58%
19,Cc1ccc(-n2c(SCC(=O)N3CCC(C(=O)O)CC3)nc3ccccc3c2=O)cc1C,-0.77%
20,CCOc1cc2ccccc2cc1C(=O)Nc1ccccn1,12.2% (active)
21,COCCCNc1nc2c(-c3cccc(C)c3)nnn2c2ccc(Cl)cc12,10.3% (active)

row,SMILES,inhibition
1,COC(=O)[C@]12C[C@H](CC(=O)NCc3ccc(C)o3)C(=O)N(CCC3=CCCCC3)C1=C[C@H](C(C)(C)C)O[C@@H]2C,-1.11%
2,CC(OC(=O)c1ccc(-n2cnnn2)cc1)C(=O)NCc1ccccc1 (stereo not drawn),1.87%
3,O=C(NCCc1ccccn1)c1ccc(COc2ccccc2)o1,-2%
4,COc1cc(N)c(Cl)cc1C(=O)OCC(=O)c1ccc2c(c1)NC(=O)CO2,-0.01%
5,Cn1c(=S)sc2ccc3ccccc3c21,14.2% (active)
6,O=C(COc1ccc2c3c(c(=O)oc2c1)CCC3)NC1CCCCC1,-0.41%
7,Cc1ccc(F)c(NC(=O)CCOc2ccccc2C)c1,-0.27%
8,CCOc1ccc2cc(C#N)c(SCC(=O)OC)nc2c1,33.3% (active)
9,CSc1nnc(SCc2nc3sc(C(=O)O)c(C)c3c(=O)[nH]2)s1,-1.42%
10,Nc1ccn([C@@H]2O[C@H](C(=O)N[C@H]3CCCCNC3=O)[C@@H](O)[C@H]2O)c(=O)n1,-0.25%
11,COc1ccccc1C(=O)N1O[C@]23C=C[C@]14C[C@@H](O)CC[C@]4(C)C2CC[C@]1(C)[C@@H]([C@H](C)/C=C/[C@H](C)C(C)C)CC[C@H]13 (stereo partly drawn),0.64%
12,COc1cc(NC(=O)c2ccc(-c3csc(C)n3)cc2)c(OC)cc1Cl,-0.71%
13,Cc1ccc(-n2c(SCC(=O)NCCC3=CCCCC3)nc3n[nH]c(C)c3c2=N)cc1Cl,35.7% (active)
14,COC(=O)[C@]12C[C@H](CC(=O)NCc3ccccc3)C(=O)N(CCC3=CCCCC3)C1=C[C@H](C(C)(C)C)O[C@@H]2C,-0.45%
15,CCOC(=O)N1CCN(C(=O)C[C@H]2C[C@@]3(C(=O)OC)C(=C[C@H](C4CCCC4)O[C@@H]3C)N(Cc3ccccc3)C2=O)CC1,-1.34%
16,CCc1c(-c2ccccc2OC)ncn1CCc1ccccc1OC,0.74%
17,Cc1ccc(NC(=O)N2c3ccccc3SC2c2ccco2)c(C)c1 (stereo not drawn),0.01%
18,COCCNC(=O)c1ccccc1-c1nc(-c2ccccc2Cl)no1,-2.1%
19,CCCCNC(=O)CSc1nc2n[nH]c(C)c2c(=N)n1-c1cccc(Cl)c1C,20.8% (active)
20,CCOC(=O)c1ccc(NC(=O)Cn2cnc3cc(C)c(C)cc32)cc1,-1.34%
